aSyn 5UTR act: Activators via SNCA 5'UTR binding, MLPCN; alpha-synuclein 5'UTR reporter, activators screen; activity score, % (tested at 7.5 µM), hits read low; 300,000 tested, 7.1% active; AID 1814; in the data active = activity score below about -60%
* = called active by the depositor. The list is a sample of the results.

SMILES | aSyn 5UTR act
O=C(CSCc1ccco1)c1ccc(Cl)s1 | -116*
Cn1ncc([N+](=O)[O-])c1C(=O)Nc1ccc(-c2nc3ccccc3o2)cc1 | -130*
COc1ccc(-c2cccc(C(=O)Nc3cccc(C(=O)O)c3)c2)cc1 | -149*
CC(=O)OC(CC(=O)O)C[N+](C)(C)C (stereo not drawn) | 68
CC1CCCN(S(=O)(=O)c2ccc(C(=O)Nc3nnc(-c4ccccc4Cl)o3)cc2)C1 (stereo not drawn) | 78
Cc1ccccc1C(=O)/C(C#N)=N/Nc1c(C)n(C)n(-c2ccccc2)c1=O | 79
COc1ccc(/C=C/C2=Nc3ccccc3NC(C)(C)C2)cc1OC | -78*
Cc1cccc(N2CCN(C(=S)Nc3ccc4nc(N5CCN(C)CC5)cc(C)c4c3)CC2)c1C | 95
CC(C)C[C@H]1CN=C(Nc2ccccc2)N1CCCC1CCCCC1 | -69*
O=C(O)c1ccc(Cn2cnc3scc(-c4ccccc4)c3c2=O)cc1 | -142*
O=[n+]1cc(-c2cc3ccccc3o2)n([O-])c2c1CCCC2 | -91*
Oc1cccc(/C=N/Nc2ncnc3c2ncn3Cc2ccccc2)c1 | -77*
COc1cccc(-c2nc(=S)c3c(n2Cc2ccco2)CCCC3)c1 | -89*
COc1ccc(CC(=O)c2ccc(OC3OC(CO)C(O)C(O)C3O)cc2O)cc1 (stereo not drawn) | -69*
O=C(Nc1ccc2c(c1)C(=O)OC2)c1ccc(Cl)cc1Cl | -75*
O=C1C=C(NCCN2CCOCC2)C(=O)c2cnccc21 | 131
C/C(=N/NC(=O)c1cccs1)c1ccc(N2CCOCC2)cc1 | -66*
Cc1ccc(NC(=O)Nc2cccc([N+](=O)[O-])c2)cc1F | -87*
O=C(OCc1ccccc1F)c1ccc2c(c1)-c1ccccc1C2=O | -121*
Cc1ccc(N/C=C/C(=O)c2cccs2)cc1C | -180*
COc1ccc(C(=O)c2ccc(OC)cc2O)c(O)c1 | -120*
CCCN1C(=O)S/C(=C/c2ccc(N3CCOCC3)o2)C1=O | -83*
O=C1c2ccccc2C(=O)N1CCSc1ccccc1 | -191*
Nc1cc2ccncc2c2ccccc12 | -71*
CCOc1cc(/C=C\[N+](=O)[O-])ccc1OCC(=O)Nc1ccccc1C | -80*
SMILES | aSyn 5UTR act
COc1ccc(Nc2oc(-c3ccccc3)nc2C#N)cc1 | -112*
Clc1ccc(-c2nc3ccccc3[nH]2)cn1 | -63*
CC(C)(C)c1cc(C(=O)NCc2cc(F)cc3c2OCOC3)n(Cc2ccccc2)n1 | -109*
N#Cc1cc(C#N)c(N2CCN(c3cccc(Cl)n3)CC2)nc1N | -85*
CCOC(=O)c1ccc(N=NN(C)C)cc1 | -156*
O=C(Nc1ccc2c(c1)OCO2)c1c(F)cccc1F | -125*
COc1cc(C)ccc1OCc1cc(C(=O)NC(C)Cn2cncn2)no1 (stereo not drawn) | -155*
O=C(NCCCN1CCOCC1)c1cc(-c2cccs2)on1 | -152*
COc1ccc(C(=O)Nc2cc(C(=O)NCCc3ccccc3)ccc2Cl)cc1 | -69*
O=C(COC(=O)c1ccccc1Nc1ccc(SC(F)F)cc1)NCc1ccco1 | -91*
Cc1nn2cc(-c3ccc(Cl)cc3)cnc2c1Cl | -144*
C/C=C/c1ccc(OCC(=O)Nc2ccncc2)c(OC)c1 | -72*
O=C(/C=C/c1ccccc1)c1ccccc1 | -105*
Cc1cc(C)c(-c2nc3ccccc3s2)[nH]1 | -190*
CN(Cc1nc(-c2cccs2)no1)CC(O)c1ccccc1 (stereo not drawn) | -62*
COc1ccccc1Oc1nnnn1-c1ccc(C(N)=O)cc1 | -71*
Cc1cccc(NC(=S)NNC(=O)c2csc3c2CCC(C)C3)c1 (stereo not drawn) | -77*
O=[N+]([O-])c1ccc(-c2nc(C(Cl)Cl)c3ccccc3n2)cc1 | 129
CCCOc1ccc(/C=N/Nc2cccc([N+](=O)[O-])c2)c(O)c1 | -164*
N/C(=N\N=C\c1ccc(Br)o1)c1nonc1N | -116*
Cc1ccc(C(=O)Nc2ccc3c(c2)nc2n3CCSC2)cc1 | -67*
CC(=O)c1cnc2nc(SCc3ccccc3C)nn2c1C | -75*
C#CCn1c(=NC(=O)c2cccs2)sc2cccc(OC)c21 | -97*
Cn1c(O)c(N=Nc2ccccc2[N+](=O)[O-])c2ccccc21 | -65*
COCCNc1c(-c2ccc(O)cc2)nc2ccc(Cl)cn12 | -69*
SMILES | aSyn 5UTR act
COc1ccccc1-c1nc(-c2ccc(Br)o2)no1 | -95*
Cc1nc(NC(=O)c2cc3c(s2)CCCCC3)sc1C(=O)N(C)C | -175*
Cc1ccc(Nc2cc(C)nc(-c3ccccc3O)n2)cc1 | -116*
COc1ccc(OC)c2c1sc(=NC(=O)C1COc3ccccc3O1)n2C (stereo not drawn) | -128*
Cc1cc(Cl)cc2sc(NC(=O)c3ccco3)nc12 | -123*
CNS(=O)(=O)c1ccc(NC(=S)Nc2ccc3c(c2)OCO3)cc1 | -129*
COc1ccccc1Oc1ccc(NC(=O)c2ccccc2)cc1 | -91*
Cc1ccccc1NC(=O)CSc1nc2ccccc2o1 | -158*
Cc1ccc(NC(=S)N2CCCC(O)C2)cc1 (stereo not drawn) | -63*
CCOC(=O)CNC(=O)c1ccc2c(c1)OCCO2 | -64*
O=C(NNc1cccc(Cl)n1)c1ccc(Cl)cc1Cl | -81*
Cn1c(CO)cnc1SCC(=O)c1ccc(F)cc1 | -65*
Cc1ccccc1NC1=C/C(=N\S(=O)(=O)c2cccs2)c2ccccc2C1=O | 114
CN(C)/C=N/c1ncnc2c1cnn2-c1ccc(C(F)(F)F)cn1 | -84*
O=[N+]([O-])c1ccc(O)c(C2=NNC(c3ccccc3F)C2)c1 (stereo not drawn) | -122*
Cc1cc(OCc2ccc(C(=O)n3cccn3)o2)ccc1Cl | -62*
COc1cc2c(O)c3c(c(-c4ccc5c(c4)OCO5)c2cc1OC)C(=O)OC3 | 108
Cc1ccc(NC(=O)c2cnc3ccccc3n2)cc1C | -96*
Cc1csc(NC(=O)c2ccco2)n1 | -72*
Nc1nc(N)c2sc3nc4c(cc3c2n1)CCC4 | -107*
O=C(Nc1ccc(Cl)cc1)Nc1ccc(Br)cn1 | -103*
Cc1cc(/C=N\NC(=O)c2cccs2)c(C)n1-c1ccc2ncccc2c1 | -145*
O=C(Nc1ccc(Cl)cn1)Nc1ccccc1Cl | -87*
COc1ccc(/C=N/NC2=NCCCCC2)cc1 | -86*
Cc1ccc(-c2cc(-c3ccccc3)nc(Cl)n2)cc1 | -72*
SMILES | aSyn 5UTR act
O=C(Nc1ccc(OCc2ccccc2Cl)cc1)c1cccnc1 | 90
Cc1ccc(C(=O)NCCc2ccncc2)cc1 | -114*
CCOc1ccc2[nH]c3ncccc3c(=O)c2c1 | -139*
Cc1cc(C)c2sc(NC(=O)c3ccc([N+](=O)[O-])o3)nc2c1 | -110*
FC(F)(F)c1cnc(-c2cnc(-c3ccncc3)nc2)c(Cl)c1 | -109*
COC(=O)c1ccc(/C=C/c2nc3ccccc3c(=O)[nH]2)cc1 | -136*
O=C(Cn1cc(C(F)(F)F)cc(Cl)c1=O)NCc1ccccc1 | -113*
O=C(Nc1ccc(Cl)cc1)c1ccc2nsnc2c1 | -202*
CCCCNC(=O)c1nnn(-c2ccccc2)c1N | -140*
CSc1nnc(NC(=O)c2ccco2)s1 | -77*
Nc1c(-c2ccccc2)n[nH]c1-c1ccccc1 | -219*
Clc1cccc2sc(N3CCOCC3)nc12 | -64*
Cc1cc(C)c2nc(C)cc(N/N=C/c3ccc(O)cc3)c2c1 | 112
COc1cccc(OCc2cc(C(=O)N3CCN(c4ccccc4OC)CC3)no2)c1 | -139*
CC(/C=N/NC(=O)c1cccnc1)=C\c1ccccc1 | -124*

Bioassay records from PubChem BioAssay.
